Assay results from PubChem BioAssay (NCATS).
Values joined by “and” are separate entries in the source; they are usually repeats but may differ in a detail not shown here. Equal values may be shown once. Records with an inconclusive call do not appear. A call without a number means that no potency is given here. Active and inactive are the calls of the source. Unless noted, calls follow the shape of the dose curve; as a rule, active = well fitted curve in the direction sought with a large enough effect; inconclusive = small, poorly fitted or top-dose-only effect, or another doubt; inactive = no such curve, though single readings can be large; an effect the other way counts as inactive or inconclusive.

Experiments:
[1] = Cellular Toxicity (caspase-3) HUV-EC-C (AID 656); details: HUV-EC-C cells, caspase-3 activation (apoptosis), vehicle = 0, 100 µM tamoxifen = 100%; series mostly up to 92.2 µM
In short: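 HUV-EC-C cells (1000/well) in complete medium, compound-treated 16 h at 37 °C; caspase-3/7 activity read by Caspase-Glo 3/7 luminescence. Normalized to DMSO (basal) and 100 uM tamoxifen (100%); AC50 from Hill-equation concentration-response fits.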

[2] = Cellular Toxicity (caspase-3) H-4-II-E (AID 663); details: H-4-II-E rat hepatoma; Potency: caspase-3 activation; series mostly up to 92.2 µM;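 also: cells exposed to compound for 16 hr before readout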
In short: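 H-4-II-E rat hepatoma, 1500 cells/well, 5 hr settle at 37 °C; compound 16 hr, 37 °C, complete medium; Caspase-Glo 3/7, 20 min RT; luminescence. DMSO = 0%, 100 uM tamoxifen = 100%; Hill-equation AC50.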

[3] = MultiTox-Fluor Cytotoxicity Assay - LYMP1-002 - Dead Cells (AID 960); details: LYMP1-002 lymphoblastoid cells, dead-cell protease fluorescence; series mostly up to 46.1 µM; also: nearly all actives have a fitted effect of over 60% in size
In short: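 Readout: fluorescence at 485/520 from cell-impermeant bis-AAF-R110 cleaved by proteases leaking from damaged cells. LYMP1-002 lymphoblastoid line, 16 hr compound treatment at 37 C, concentration-response in qHTS format; Hill-equation AC50 values.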

[4] = Cell Viability - LYMP2-004 (AID 966); details: LYMP2-004 lymphoblastoid cell viability, qHTS; series mostly up to 92.2 µM; also: nearly all actives have a fitted effect of over 65% in size
In short: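 Luminescent ATP read-out (CellTiter-Glo, 30 min RT) after 24 hr compound exposure at 37 C; 2500 lymphoblastoid cells/well, complete medium. Decrease in ATP = cytotoxicity; AC50 from standard Hill model.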

[5] = Cell Viability - LYMP2-005 (AID 967); details: LYMP2-005 lymphoblastoid cell viability; series mostly up to 92.2 µM
In short: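 Human lymphoblastoid LYMP2-005 cells, 2,500 per well in complete medium, rested 5 h at 37C then compound-treated 24 h at 37C. Intracellular ATP read by CellTiter-Glo luminescence after 30 min at room temperature; AC50 from Hill-equation fits of concentration-response data.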

[6] = Cell Viability - LYMP2-013 (AID 970); details: LYMP2-013 lymphoblastoid cells viability; series mostly up to 92.2 µM; also: nearly all actives have a fitted effect of over 55% in size
In short: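 CellTiter-Glo luminescence (cellular ATP) read after 30 min at RT. Cells: human lymphoblastoid line, 2500/well, 24 hr compound exposure at 37 C. Tetraoctylammonium bromide positive control; AC50 via standard Hill fit of qHTS titrations.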

[7] = Cell Viability - LYMP2-025 (AID 976); details: LYMP2-025 lymphoblastoid cell viability; series mostly up to 92.2 µM
In short: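 CellTiter-Glo luminescence (cellular ATP) after 24 h compound exposure at 37 C; LYMP2-025 human lymphoblastoid cells, 2500/well, complete medium. Tetraoctylammonium bromide positive control. AC50 by Hill equation fit of qHTS concentration-response.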

[8] = Cell Viability - LYMP2-007 (AID 979); details: LYMP2-007 lymphoblastoid cell viability; series mostly up to 92.2 µM;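 also: cells exposed to compound for 24 h before reading; nearly all actives have a fitted effect of over 60% in size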
In short: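 qHTS cytotoxicity: 2500 cells/well, 5 hr 37 C settle, compound 24 hr 37 C, CellTiter-Glo 30 min RT, luminescence. Decrease in ATP = toxicity. AC50 by standard Hill equation; tetraoctylammonium bromide positive control.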

[9] = Cell Viability - LYMP2-014 (AID 983); details: LYMP2-014 lymphoblastoid cells, viability qHTS; series mostly up to 92.2 µM; also: nearly all actives have a fitted effect of over 50% in size
In short: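 2500 cells/well, 5 hr 37 C; cpd 24 hr 37 C, complete medium; CellTiter-Glo 30 min RT, luminescence; ATP loss = toxicity; AC50 via Hill eqn; tetraoctylammonium bromide positive control.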

[10] = Cell Viability - LYMP2-018 (AID 985); details: LYMP2-018 lymphoblastoid cells, viability (qHTS); series mostly up to 92.2 µM; also: nearly all actives have a fitted effect of over 50% in size
In short: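 2500 cells/well; 5 hr 37 C; cmpd 24 hr 37 C, complete medium; CellTiter-Glo 30 min RT; luminescence. Tetraoctylammonium bromide positive control. AC50 via Hill fit.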

[11] = Cell Viability - LYMP2-022 (AID 987); details: LYMP2-022 lymphoblastoid cell viability; series mostly up to 92.2 µM; also: nearly all actives have a fitted effect of over 55% in size
In short: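 Luminescent ATP read-out (CellTiter-Glo, 30 min, RT) after 24 hr, 37 C compound exposure of 2500 human lymphoblastoid cells/well in complete medium. Cytotoxicity taken as concentration-dependent ATP loss; AC50 from standard Hill equation.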

[12] = Cell Viability - LYMP2-024 (AID 988); details: LYMP2-024 lymphoblastoid cell viability; series mostly up to 92.2 µM; also: nearly all actives have a fitted effect of over 60% in size
In short: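 ATP-based luminescence (CellTiter-Glo, 30 min RT) after 24 h compound exposure at 37 C of 2500 lymphoblastoid cells/well; decrease in ATP taken as cytotoxicity. qHTS concentration-response fitted to standard Hill equation for AC50.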

[13] = qHTS assay for small molecule agonists of retinoid X receptor alpha signaling (AID 588544); details: HEK293T RXRa-UAS-bla, beta-lactamase reporter, 18 h; 530 nm emission
[14] = qHTS assay for small molecule antagonists of retinoid X receptor alpha signaling (AID 588546); details: HEK293T RXRa-UAS-bla, beta-lactamase ratio, antagonist mode; measured here: W530 green channel, cytotoxicity proxy;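 also: cells stimulated with 9-cis-retinoic acid as agonist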
In short: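 Beta-lactamase reporter inhibition, read as CCF4 fluorescence ratio (ex 405, em 460/530 nm) after 2 h at RT. HEK293T UAS-bla cells, 2500/well, were stimulated with 9-cis-RA at 500 or 100 nM final alongside test compound for 18 h at 37 C.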

[15] = target: Tumor necrosis factor (Homo sapiens) (UniProt P01375); assay: qHTS assay to identify small molecules that stimulate Tumor Necrosis Factor-alpha (TNF-alpha) secretion (AID 651757; active = well fitted curve in the direction sought with a large enough effect in the signal ratio; the % refers to the signal ratio); details: Human cells, HTRF 665/615 ratio; series mostly up to 92.2 µM
Chain of Tumor necrosis factor (Homo sapiens) (P01375 whole entry, looked up): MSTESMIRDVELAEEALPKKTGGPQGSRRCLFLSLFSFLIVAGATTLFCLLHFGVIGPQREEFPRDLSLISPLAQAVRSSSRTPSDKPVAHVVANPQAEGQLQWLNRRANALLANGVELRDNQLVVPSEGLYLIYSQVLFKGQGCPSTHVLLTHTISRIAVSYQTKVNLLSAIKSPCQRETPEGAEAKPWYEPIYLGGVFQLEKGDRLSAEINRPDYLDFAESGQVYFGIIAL
In short: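 THP-1 cells, 3000/well; compound 17 hrs, 37 C; add cryptate/XL665 anti-TNF-alpha antibody pair; 3 hr RT; TR-FRET (HTRF) read of secreted TNF-alpha. Quantitative HTS format.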

[16] = target: Nuclear receptor subfamily 1 group I member 2 (Rattus norvegicus) (UniProt Q9R1A7); assay: qHTS assay for small molecule activators of the rat pregnane X receptor (rPXR) signaling pathway (AID 651751; call rule not given here); details: rPXR reporter cells, luciferase (One-Glo), 24 h
Chain of Nuclear receptor subfamily 1 group I member 2 (Rattus norvegicus) (Q9R1A7 whole entry, looked up): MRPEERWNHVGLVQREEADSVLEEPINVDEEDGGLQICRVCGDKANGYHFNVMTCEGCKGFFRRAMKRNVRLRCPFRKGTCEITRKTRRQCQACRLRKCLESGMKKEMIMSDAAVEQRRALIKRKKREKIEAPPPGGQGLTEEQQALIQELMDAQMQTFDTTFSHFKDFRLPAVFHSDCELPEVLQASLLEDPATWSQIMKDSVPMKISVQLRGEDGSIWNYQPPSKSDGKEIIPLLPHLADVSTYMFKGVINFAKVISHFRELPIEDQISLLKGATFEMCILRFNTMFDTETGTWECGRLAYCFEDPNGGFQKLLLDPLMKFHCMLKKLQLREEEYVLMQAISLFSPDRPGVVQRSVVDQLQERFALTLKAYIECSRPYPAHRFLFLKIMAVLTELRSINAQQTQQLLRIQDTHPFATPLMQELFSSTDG

[17] = target: Thyroid hormone receptor beta (Homo sapiens) (UniProt P10828); assay: qHTS assay for small molecule agonists of thyroid hormone receptor beta signaling (AID 588545; calls by dose curve); details: TR-UAS-bla GripTite HEK 293, beta-lactamase ratio, agonist mode, 18 h; series mostly up to 76.7 µM
Chain of Thyroid hormone receptor beta (Homo sapiens) (P10828 whole entry, looked up): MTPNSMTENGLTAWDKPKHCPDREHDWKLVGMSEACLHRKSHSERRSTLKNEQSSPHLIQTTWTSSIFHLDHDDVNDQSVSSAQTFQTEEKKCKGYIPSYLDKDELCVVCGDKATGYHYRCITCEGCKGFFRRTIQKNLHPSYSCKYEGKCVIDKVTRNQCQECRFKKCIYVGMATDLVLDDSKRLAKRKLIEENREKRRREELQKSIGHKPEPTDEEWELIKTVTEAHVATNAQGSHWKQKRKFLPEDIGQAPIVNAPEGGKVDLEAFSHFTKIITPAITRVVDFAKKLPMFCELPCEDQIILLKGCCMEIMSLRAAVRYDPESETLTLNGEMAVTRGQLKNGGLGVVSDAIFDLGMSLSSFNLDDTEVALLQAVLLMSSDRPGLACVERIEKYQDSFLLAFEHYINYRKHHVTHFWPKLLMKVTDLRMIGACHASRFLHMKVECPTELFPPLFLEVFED
In short: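 Beta-lactamase reporter activity under TR response element control is measured in HEK 293 cells after 18 hrs compound exposure. Signal is ratiometric CCF4 fluorescence, 460/530 nm.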

[18] = qHTS assay for cell viability of HEK293 cells (AID 743288); details: ATP luminescence (CellTiter-Glo), 18 h, stronger effect = lower value; also: nearly all actives have a fitted effect of over 50% in size
In short: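 Steps: plate 2,000 parental HEK293 cells per well; incubate ≥5 h, 37 C; add compounds in DMSO; incubate 18 h, 37 C; add CellTiter-Glo; wait 30 min at room temperature; read luminescence.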

[19] = Cell Viability - SK-N-SH (AID 435; calls by dose curve;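 also: potency is read from the fitted curve at half-maximal effect; compound exposure lasted 40 h at 37 °C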); details: SK-N-SH neuroblastoma cell viability qHTS
In short: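 SK-N-SH neuroblastoma cells (1500/well) treated 40 h at 37 °C in complete medium; viability read as cellular ATP by CellTiter-Glo luminescence. Normalized to DMSO and 100 uM tamoxifen; AC50 from Hill fits of qHTS concentration-response.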

[20] = target: Thyroid hormone receptor beta (Homo sapiens) (UniProt P10828); assay: qHTS assay for small molecule antagonists of thyroid hormone receptor beta signaling (AID 588547; active = well fitted inhibition curve with a large enough effect in the signal ratio, with a control signal flat, not every such curve was filed as active; the % refers to the signal ratio;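 also: cells stimulated with 0.4 nM T3 agonist during compound exposure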); details: TR-UAS-bla HEK293, beta-lactamase ratio, antagonist mode, 18 h
In short: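 TR-UAS-bla GripTite HEK293 cells in 2% charcoal/dextran FBS medium; compounds 0.59 nM to 92 uM with T3 at 0.4nM final, 18 h at 37 C. Beta-lactamase read by CCF4 fluorescence (460/530 nm); Hill fits gave IC50 and efficacy.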

| SMILES | outcome [1] | Potency [2] | Potency [3] | Potency [4] | Potency [5] | Potency [6] | Potency [7] | Potency [8] | Potency [9] | Potency [10] | Potency [11] | Potency [12] | max response [13] | max response [14] | outcome [15] | max response [16] | Potency [17] | max response [18] | Potency [19] | activity change % (negative = inhibition) [20] |
| --- | --- | --- | --- | --- | --- | --- | --- | --- | --- | --- | --- | --- | --- | --- | --- | --- | --- | --- | --- | --- |
| CC(C)CON=O | inactive | inactive | inactive | inactive | inactive | inactive | inactive | inactive | inactive | inactive | inactive | inactive | 6.03% | -4.96% | inactive | 4.86% (inactive) | – | – | – | – |
| CCCCC(=O)Cl | inactive | inactive | inactive | inactive | inactive | inactive | inactive | inactive | inactive | inactive | inactive | inactive | -18.9% | -10.8% | inactive | 6.67% (inactive) | inactive | 5.94% (inactive) | – | – |
| O=C(O)CCl | inactive | inactive | inactive | inactive | inactive | inactive | inactive | inactive | inactive | inactive | inactive | inactive | -10.2% | 1.14% | inactive | 9.97% (inactive) | inactive | -4.45% (inactive) | > 92 µM (inactive) | -0.364% (inactive) |
| N#CCBr | inactive | inactive | inactive | inactive | inactive | inactive | inactive | inactive | inactive | inactive | inactive | inactive | -6.36% | 1.14% | inactive | -1.93% (inactive) | inactive | -4.55% (inactive) | > 92 µM (inactive) | 11.7% (inactive) |
| OCCOCCO | – | – | inactive | inactive | inactive | inactive | inactive | inactive | inactive | inactive | inactive | inactive | -9.96% | 2.28% | inactive | 3.46% (inactive) | inactive | 1.68% (inactive) | – | -14.9% (inactive) |
| O=S(=O)(Cl)c1ccccc1 | inactive | – | inactive | inactive | inactive | inactive | inactive | inactive | inactive | inactive | inactive | inactive | -12.3% | 25.3% and -4.13% | inactive | -0.19% (inactive) and -2.18% (inactive) | inactive | 1.81% (inactive) and -4.13% (inactive) | > 92 µM (inactive) | -1.94% (inactive) and -0.791% (inactive) |
| c1ccc(P(c2ccccc2)c2ccccc2)cc1 | inactive | inactive | – | inactive | – | inactive | inactive | inactive | inactive | inactive | inactive | inactive | 22.6% | -7.38% | inactive | 2.64% (inactive) | inactive | -11.3% (inactive) | > 92 µM (inactive) | 5.79% (inactive) |
| ClCc1ccccn1 | – | inactive | inactive | inactive | inactive | inactive | inactive | inactive | inactive | inactive | inactive | inactive | -5.13% and -0.246% | 3.04% and -6.39% | inactive | 2.99% (inactive) and 8.15% (inactive) | inactive | 1.66% (inactive) and -12.2% (inactive) | > 92 µM (inactive) | -1.68% (inactive) |
| COc1ccc(C=O)cc1 | inactive | – | inactive | inactive | inactive | inactive | inactive | inactive | inactive | inactive | inactive | inactive | -0.469% | 3.67% | inactive | 2.55% (inactive) | – | -1.3% (inactive) | – | 19.4% (inactive) |
| Cc1ccc(N)cc1N | inactive | inactive | – | inactive | inactive | inactive | inactive | inactive | inactive | inactive | inactive | inactive | -4.9% and 16.6% | -0.584% and 0.527% | – | 12.5% (inactive) and 3.01% (inactive) | inactive | 6.42% (inactive) and -0.208% (inactive) | > 92 µM (inactive) | 0.49% (inactive) and -2.4% (inactive) |
| [O-][Cl+]O | inactive | inactive | inactive | inactive | inactive | inactive | inactive | inactive | inactive | inactive | inactive | inactive | -9.53% | 0.141% | inactive | – | inactive | -2.54% (inactive) | > 92 µM (inactive) | – |
| O=C(Cc1ccccc1)OCc1ccccc1 | inactive | inactive | inactive | inactive | inactive | inactive | inactive | inactive | inactive | inactive | inactive | inactive | 10.7% | 8.24% | inactive | -0.53% (inactive) | inactive | -0.778% (inactive) | > 92 µM (inactive) | 0.158% (inactive) |
| O=[N+]([O-])c1ccccc1-c1ccccc1 | – | inactive | inactive | – | inactive | inactive | inactive | inactive | inactive | inactive | inactive | inactive | -6.95% | -2.63% | inactive | 0.722% (inactive) | inactive | 0.829% (inactive) | – | -0.648% (inactive) |
